Experiments:
Test in all cases: SPOT peptide array binding signal intensity (averaged, normalized) (arbitrary units (background-subtracted, floor 0; scale differs between SH3 domains)); higher = stronger binding of the SH3 domain to the peptide
[1] = target: CaNbp2
Outline: (§1)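 Binding signal refers to normalized, background-subtracted spot intensity averaged over replicates, expressed in arbitrary units that differ between domains. GST-fused SH3 domains from four yeast species were incubated at 10 μg/ml overnight at 4°C on cellulose membranes of synthetic 15-mer peptides with cysteines replaced by serines. Bound protein was detected with anti-GST antibody, an HRP anti-mouse secondary and luminol, and quantified with Genespotter.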

[2] = target: CaRvs167
Outline: as §1

[3] = target: CaRvs167-3
Outline: as §1

[4] = target: CaSho1
Outline: as §1

[5] = target: CaSla1-D1-D2
Outline: as §1

[6] = target: CaSla1-D3
Outline: as §1

[7] = target: ScAbp1
Outline: as §1

[8] = target: ScBbc1
Outline: as §1

[9] = target: ScBem1-D1
Outline: as §1

[10] = target: ScBzz1-D1
Outline: as §1

[11] = target: ScBzz1-D2
Outline: as §1

[12] = target: ScCyk3
Outline: as §1

[13] = target: ScFus1
Outline: as §1

[14] = target: ScHof1
Outline: as §1

[15] = target: ScHse1
Outline: as §1

[16] = target: ScLsb1
Outline: as §1

[17] = target: ScLsb2
Outline: as §1

[18] = target: ScLsb3
Outline: as §1

[19] = target: ScLsb4
Outline: as §1

[20] = target: ScMyo3
Outline: as §1

[21] = target: ScMyo5
Outline: as §1

[22] = target: ScNbp2
Outline: as §1

[23] = target: ScPex13
Outline: as §1

[24] = target: ScRvs167
Outline: as §1

[25] = target: ScSho1
Outline: as §1

[26] = target: ScSla1-D1-D2
Outline: as §1

[27] = target: ScSla1-D3
Outline: as §1

[28] = target: SpAbp1-D1
Outline: as §1

[29] = target: SpBbc1
Outline: as §1

[30] = target: SpBzz1-D1
Outline: as §1

[31] = target: SpBzz1-D2
Outline: as §1

[32] = target: SpCyk3
Outline: as §1

[33] = target: SpHof1
Outline: as §1

[34] = target: SpHof1-2
Outline: as §1

[35] = target: SpHof1-3
Outline: as §1

[36] = target: SpHse1
Outline: as §1

[37] = target: SpLsb1
Outline: as §1

[38] = target: SpLsb4
Outline: as §1

[39] = target: SpMyo1
Outline: as §1

[40] = target: SpNbp2
Outline: as §1

[41] = target: SpPex13
Outline: as §1

[42] = target: SpRvs167
Outline: as §1

[43] = target: SpSla1-D1-D2
Outline: as §1

[44] = target: SpSla1-D3
Outline: as §1

[45] = target: AgAbp1
Outline: as §1

[46] = target: AgBbc1
Outline: as §1

[47] = target: AgBem1-D1
Outline: as §1

[48] = target: AgBzz1-D1
Outline: as §1

[49] = target: AgBzz1-D2
Outline: as §1

[50] = target: AgCyk3
Outline: as §1

[51] = target: AgFus1
Outline: as §1

[52] = target: AgHof1
Outline: as §1

[53] = target: AgHse1
Outline: as §1

[54] = target: AgLsb1
Outline: as §1

[55] = target: AgLsb4
Outline: as §1

[56] = target: AgMyo5
Outline: as §1

[57] = target: AgNbp2
Outline: as §1

[58] = target: AgRvs167
Outline: as §1

[59] = target: AgSho1
Outline: as §1

[60] = target: AgSla1-D1-D2
Outline: as §1

[61] = target: AgSla1-D3
Outline: as §1

[62] = target: CaAbp1-D1
Outline: as §1

[63] = target: CaAbp1-D2
Outline: as §1

[64] = target: CaBbc1
Outline: as §1

[65] = target: CaBem1-D1
Outline: as §1

[66] = target: CaBzz1-D1
Outline: as §1

[67] = target: CaBzz1-D2
Outline: as §1

[68] = target: CaCyk3
Outline: as §1

[69] = target: CaFus1
Outline: as §1

[70] = target: CaHof1
Outline: as §1

[71] = target: CaHse1
Outline: as §1

[72] = target: CaLsb1
Outline: as §1

[73] = target: CaLsb4
Outline: as §1

[74] = target: CaMyo5
Outline: as §1

## FPPKRKPLLRPQRSD
[1]
  SPOT peptide array binding signal intensity: 371
[2]
  SPOT peptide array binding signal intensity: 221
[3]
  SPOT peptide array binding signal intensity: 18.5
[4]
  SPOT peptide array binding signal intensity: 245
[5]
  SPOT peptide array binding signal intensity: 872
[6]
  SPOT peptide array binding signal intensity: 9.75
[7]
  SPOT peptide array binding signal intensity: 598
[8]
  SPOT peptide array binding signal intensity: 294
[9]
  SPOT peptide array binding signal intensity: 87
[10]
  SPOT peptide array binding signal intensity: 10.5
[11]
  SPOT peptide array binding signal intensity: 50
[12]
  SPOT peptide array binding signal intensity: 38
[13]
  SPOT peptide array binding signal intensity: 138
[14]
  SPOT peptide array binding signal intensity: 0.25
[15]
  SPOT peptide array binding signal intensity: 1190
[16]
  SPOT peptide array binding signal intensity: 27.8
[17]
  SPOT peptide array binding signal intensity: 30
[18]
  SPOT peptide array binding signal intensity: 2030
[19]
  SPOT peptide array binding signal intensity: 71
[20]
  SPOT peptide array binding signal intensity: 7.75
[21]
  SPOT peptide array binding signal intensity: 2.75
[22]
  SPOT peptide array binding signal intensity: 761
[23]
  SPOT peptide array binding signal intensity: 52.5
[24]
  SPOT peptide array binding signal intensity: 410
[25]
  SPOT peptide array binding signal intensity: 1040
[26]
  SPOT peptide array binding signal intensity: 1030
[27]
  SPOT peptide array binding signal intensity: 16
[28]
  SPOT peptide array binding signal intensity: 874
[29]
  SPOT peptide array binding signal intensity: 37
[30]
  SPOT peptide array binding signal intensity: 444
[31]
  SPOT peptide array binding signal intensity: 0.5
[32]
  SPOT peptide array binding signal intensity: 5
[33]
  SPOT peptide array binding signal intensity: 182
[34]
  SPOT peptide array binding signal intensity: 16.8
[35]
  SPOT peptide array binding signal intensity: 285
[36]
  SPOT peptide array binding signal intensity: 326
[37]
  SPOT peptide array binding signal intensity: 153
[38]
  SPOT peptide array binding signal intensity: 1630
[39]
  SPOT peptide array binding signal intensity: 22.8
[40]
  SPOT peptide array binding signal intensity: 286
[41]
  SPOT peptide array binding signal intensity: 26
[42]
  SPOT peptide array binding signal intensity: 536
[43]
  SPOT peptide array binding signal intensity: 2
[44]
  SPOT peptide array binding signal intensity: 3

## DTIDNVKSKIQDKEG
[45]
  SPOT peptide array binding signal intensity: ≤ 0
[46]
  SPOT peptide array binding signal intensity: ≤ 0
[47]
  SPOT peptide array binding signal intensity: ≤ 0
[48]
  SPOT peptide array binding signal intensity: ≤ 0
[49]
  SPOT peptide array binding signal intensity: ≤ 0
[50]
  SPOT peptide array binding signal intensity: ≤ 0
[51]
  SPOT peptide array binding signal intensity: ≤ 0
[52]
  SPOT peptide array binding signal intensity: ≤ 0
[53]
  SPOT peptide array binding signal intensity: 4
[54]
  SPOT peptide array binding signal intensity: ≤ 0
[55]
  SPOT peptide array binding signal intensity: ≤ 0
[56]
  SPOT peptide array binding signal intensity: ≤ 0
[57]
  SPOT peptide array binding signal intensity: ≤ 0
[58]
  SPOT peptide array binding signal intensity: 0.5
[59]
  SPOT peptide array binding signal intensity: ≤ 0
[60]
  SPOT peptide array binding signal intensity: ≤ 0
[61]
  SPOT peptide array binding signal intensity: ≤ 0
[62]
  SPOT peptide array binding signal intensity: ≤ 0
[63]
  SPOT peptide array binding signal intensity: ≤ 0
[64]
  SPOT peptide array binding signal intensity: ≤ 0
[65]
  SPOT peptide array binding signal intensity: ≤ 0
[66]
  SPOT peptide array binding signal intensity: 21
[67]
  SPOT peptide array binding signal intensity: ≤ 0
[68]
  SPOT peptide array binding signal intensity: ≤ 0
[69]
  SPOT peptide array binding signal intensity: ≤ 0
[70]
  SPOT peptide array binding signal intensity: ≤ 0
[71]
  SPOT peptide array binding signal intensity: ≤ 0
[72]
  SPOT peptide array binding signal intensity: ≤ 0
[73]
  SPOT peptide array binding signal intensity: ≤ 0
[74]
  SPOT peptide array binding signal intensity: ≤ 0
[1]
  SPOT peptide array binding signal intensity: ≤ 0
[2]
  SPOT peptide array binding signal intensity: 2
[3]
  SPOT peptide array binding signal intensity: 2.5
[4]
  SPOT peptide array binding signal intensity: ≤ 0
[5]
  SPOT peptide array binding signal intensity: ≤ 0
[6]
  SPOT peptide array binding signal intensity: ≤ 0
[7]
  SPOT peptide array binding signal intensity: ≤ 0
[8]
  SPOT peptide array binding signal intensity: ≤ 0
[9]
  SPOT peptide array binding signal intensity: ≤ 0
[10]
  SPOT peptide array binding signal intensity: 12
[11]
  SPOT peptide array binding signal intensity: ≤ 0
[12]
  SPOT peptide array binding signal intensity: ≤ 0
[13]
  SPOT peptide array binding signal intensity: ≤ 0
[14]
  SPOT peptide array binding signal intensity: ≤ 0
[15]
  SPOT peptide array binding signal intensity: ≤ 0
[16]
  SPOT peptide array binding signal intensity: ≤ 0
[17]
  SPOT peptide array binding signal intensity: ≤ 0
[18]
  SPOT peptide array binding signal intensity: ≤ 0
[19]
  SPOT peptide array binding signal intensity: ≤ 0
[20]
  SPOT peptide array binding signal intensity: ≤ 0
[21]
  SPOT peptide array binding signal intensity: 1
[22]
  SPOT peptide array binding signal intensity: ≤ 0
[23]
  SPOT peptide array binding signal intensity: ≤ 0
[24]
  SPOT peptide array binding signal intensity: ≤ 0
[25]
  SPOT peptide array binding signal intensity: ≤ 0
[26]
  SPOT peptide array binding signal intensity: ≤ 0
[27]
  SPOT peptide array binding signal intensity: ≤ 0
[28]
  SPOT peptide array binding signal intensity: ≤ 0
[29]
  SPOT peptide array binding signal intensity: ≤ 0
[30]
  SPOT peptide array binding signal intensity: ≤ 0
[31]
  SPOT peptide array binding signal intensity: ≤ 0
[32]
  SPOT peptide array binding signal intensity: ≤ 0
[33]
  SPOT peptide array binding signal intensity: ≤ 0
[34]
  SPOT peptide array binding signal intensity: ≤ 0
[35]
  SPOT peptide array binding signal intensity: 7.75
[36]
  SPOT peptide array binding signal intensity: ≤ 0
[37]
  SPOT peptide array binding signal intensity: ≤ 0
[38]
  SPOT peptide array binding signal intensity: ≤ 0
[39]
  SPOT peptide array binding signal intensity: ≤ 0
[40]
  SPOT peptide array binding signal intensity: ≤ 0
[41]
  SPOT peptide array binding signal intensity: ≤ 0
[42]
  SPOT peptide array binding signal intensity: ≤ 0
[43]
  SPOT peptide array binding signal intensity: ≤ 0
[44]
  SPOT peptide array binding signal intensity: ≤ 0

Reference: the supplement of paper PMC4466140
